The supplement of paper PMC6555819

Key:
Assay in all cases: PBM binding z-score (relative to random genomic background probes); higher = stronger binding; sequences stand for … in GC…GCGATTGACAGCGTAGAATGAAGG
[1] = tested on: FXR:RXRa (NR concentration 270 nM, RXRa partner concentration 90 nM)
Outline: (§1)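 The probes on custom Agilent 4×180K protein-binding microarrays were double-stranded, with 34-nt variable regions bearing direct-repeat seeds, single-nucleotide variants, half-site ablations and random human genomic background sequences. Incubation lasted 1 h with ligand-free nuclear receptor dimers in PBS pH 7.4, 2% milk, 0.02% Triton X-100, 1 mM DTT, 0.2 mg/mL BSA and 0.4 mg/ml salmon testes DNA. Antibodies against each partner (one per run) detected bound dimers, and fluorescence scans were regression-normalized. Binding z-scores take the random background probes as reference.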

[2] = tested on: LXRa:RXRa (NR concentration 270 nM, RXRa partner concentration 90 nM)
Outline: as §1

[3] = tested on: LXRa homodimer (NR concentration 270 nM)
Outline: as §1

[4] = tested on: LXRb:RXRa (NR concentration 270 nM, RXRa partner concentration 90 nM)
Outline: as §1

[5] = tested on: LXRb homodimer (NR concentration 270 nM)
Outline: as §1

[6] = tested on: PPARa:RXRa (NR concentration 270 nM, RXRa partner concentration 90 nM)
Outline: as §1

[7] = tested on: PPARg:RXRa (NR concentration 180 nM, RXRa partner concentration 90 nM)
Outline: as §1

[8] = tested on: PPARg:RXRa 270nM:90nM, anti-RXR (NR concentration 270 nM, RXRa partner concentration 90 nM)
Outline: as §1

[9] = tested on: PPARg:RXRa 30nM:10nM, anti-RXR (NR concentration 30 nM, RXRa partner concentration 10 nM)
Outline: as §1

[10] = tested on: PPARg:RXRa 90nM:30nM, anti-RXR (NR concentration 90 nM, RXRa partner concentration 30 nM)
Outline: as §1

[11] = tested on: PPARg:RXRa DBDmut IVT, anti-RXR (DBD mutation: RXRa K156A/R161A, NR concentration 270 nM, RXRa partner concentration 90 nM)
Outline: as §1

[12] = tested on: PPARg:RXRa IVT, anti-PPARg (NR concentration 270 nM, RXRa partner concentration 90 nM)
Outline: as §1

[13] = tested on: PPARg DBDmut:RXRa IVT, anti-PPARg (DBD mutation: PPARg1 K132A/R137A, NR concentration 270 nM, RXRa partner concentration 90 nM)
Outline: as §1

[14] = tested on: PPARg DBDmut IVT, anti-PPARg (DBD mutation: PPARg1 K132A/R137A, NR concentration 270 nM)
Outline: as §1

[15] = tested on: PPARg homodimer (NR concentration 180 nM)
Outline: as §1

[16] = tested on: PXR:RXRa (NR concentration 270 nM, RXRa partner concentration 90 nM)
Outline: as §1

[17] = tested on: PXR homodimer (NR concentration 270 nM)
Outline: as §1

[18] = tested on: RARa:RXR (NR concentration 270 nM, RXRa partner concentration 90 nM)
Outline: as §1

[19] = tested on: RARa homodimer (NR concentration 270 nM)
Outline: as §1

[20] = tested on: RARb:RXRa (NR concentration 270 nM, RXRa partner concentration 90 nM)
Outline: as §1

Row | Sequence | PBM binding z-score [1] | PBM binding z-score [2] | PBM binding z-score [3] | PBM binding z-score [4] | PBM binding z-score [5] | PBM binding z-score [6] | PBM binding z-score [7] | PBM binding z-score [8] | PBM binding z-score [9] | PBM binding z-score [10] | PBM binding z-score [11] | PBM binding z-score [12] | PBM binding z-score [13] | PBM binding z-score [14] | PBM binding z-score [15] | PBM binding z-score [16] | PBM binding z-score [17] | PBM binding z-score [18] | PBM binding z-score [19] | PBM binding z-score [20]
1 | AGAATGAGGTTATACGTAGATCAGGAAAGAAAGT | 2.11 | 1.99 | 0.118 | 1.76 | 0.0606 | 3.08 | 2.02 | 1.97 | 0.878 | 1.47 | 4.05 | 2.36 | 1.21 | 0.76 | 0.606 | 1.23 | 0.488 | 1.71 | 0.559 | 1.37
2 | CGTCCTAGGTCAAGGTCAGTGAAAGAGACTCGAA | 5.87 | 4.07 | 0.811 | 3.5 | 0.178 | 4.87 | 4.31 | 4.45 | 1.48 | 3.5 | 3.53 | 4.08 | 0.311 | 0.279 | 3.52 | 3.4 | 0.941 | 4.02 | 1.1 | 5.01
3 | TCTGCTAGGTCAACGATGGTCAACTAATCTGCTA | 3.62 | 3.21 | 0.113 | 2.15 | 0.0398 | 3.3 | 2.54 | 3.18 | 1.79 | 2.6 | 4.51 | 4.3 | 0.357 | 0.326 | 1.75 | 2.4 | -0.851 | 2.39 | -0.654 | 4.12
4 | CCTACTGGGCCAATCAGAGGTCATTGATCATATG | 2.78 | 4.24 | 7.72 | 3.78 | 0.545 | 3.87 | 2.45 | 3.15 | 1.12 | 2.29 | 4.6 | 4.19 | 1.25 | 0.284 | 4.19 | 5.06 | 3.38 | 5.18 | 0.519 | 3.27
5 | CCTGCTAGGTCAATGGTCAGCTTAAGCAGCTCGC | 3.08 | 2.28 | -0.0012 | 1.51 | -0.1 | 3.13 | 4.41 | 5.21 | 2.37 | 4.79 | 4.75 | 4.06 | -0.513 | -0.387 | 1.92 | 1.05 | -0.588 | 1.88 | -0.443 | 3.84
6 | TCTTTTAGTTGAAGGGCAACCGACGAGTCCGTTT | 0.645 | 1.13 | 0.171 | 1 | 1.62 | 1.16 | -0.118 | 2.13 | 3.65 | 2.71 | 2.2 | 0.777 | 2.36 | 1.84 | 0.00638 | 0.764 | 0.475 | 0.383 | 0.199 | 1.65
7 | TCCCGGAGGACACGAAGGTCAGAGCTTTCCAGAG | 1.21 | 1.09 | 0.214 | 0.838 | -1.26 | 1.81 | 0.359 | 1.33 | 1.5 | 1.41 | 0.961 | 0.734 | -0.541 | -1.41 | 1.3 | 1.73 | 0.166 | 1.95 | -0.433 | 3.44
8 | TTACCAAGGTGAAGGTAGTTGATCCCTCTGTAGA | 0.475 | 0.286 | -0.482 | 0.307 | -0.931 | 1.44 | 0.324 | 1.29 | 0.219 | 0.784 | 2.05 | 2.3 | -0.207 | -0.0185 | 0.00789 | 0.456 | -0.74 | 0.351 | -0.156 | 1.35
9 | TGAATGAGGTTAAAGATGAGGGAACGTGGCGTCG | 2.79 | 2.16 | 0.0267 | 1.29 | 0.831 | 3.65 | 3.77 | 4.65 | 2.44 | 4.35 | 2.54 | 2.8 | 0.619 | 0.196 | 0.933 | 1.49 | 0.214 | 2.17 | 0.368 | 2.1
10 | ACTAGCACGCCAAGGGTCACTCAAGATTAGTCCG | 2.79 | 3.15 | 0.382 | 3.1 | -0.324 | 3.64 | 2.48 | 3.7 | 1.47 | 3.3 | 0.189 | 1.26 | -0.247 | -0.0799 | 2.55 | 3.56 | 0.0958 | 4.5 | 1.53 | 3.58
11 | AGAATGAGGCTAAGATCAGGGAAACAGAATACAT | -0.36 | -0.634 | -0.0824 | -0.157 | -0.737 | -0.0265 | 0.645 | 0.202 | 0.113 | 0.138 | 0.345 | 0.552 | 0.582 | 0.0133 | 0.00249 | -0.259 | 0.0356 | -0.0952 | 0.229 | 0.158
12 | CTACCAAGGTGAACAAGGTGGTTGATTACTATTC | 0.298 | 0.0424 | -0.231 | 0.391 | -0.589 | 1.21 | 0.492 | 0.416 | -0.231 | 0.026 | 2.63 | 2.27 | 0.24 | -0.57 | 0.187 | 0.111 | 0.0854 | 0.44 | 0.0119 | 1.43
13 | AGAGTGAGGTTATACGTAGATCAGGGAAGAAAGT | 2.32 | 2.18 | 0.433 | 2.06 | 0.71 | 2.91 | 1.11 | 1.19 | 0.329 | 0.849 | 0.49 | 0.769 | 1.06 | 0.722 | 1.66 | 1.39 | 1.28 | 1.65 | 1.14 | 1.78
14 | TCTGCTAGGTCAGATGGTCAGCTAACGAGCTGCC | 1.36 | 0.977 | -0.468 | 0.356 | -0.258 | 1.86 | 1.57 | 2.53 | 1.8 | 2.34 | 2.66 | 2.86 | 0.906 | -0.32 | 0.276 | 0.315 | -0.95 | 1.22 | -1.27 | 3.32
15 | CCTAGCAGGCCAATCTGGGCCACTCAAGGCTTGA | -0.284 | -0.644 | -0.799 | -1.18 | -1.02 | 0.492 | -0.0153 | -0.364 | -1.32 | -1.08 | 2.99 | 2.85 | -0.703 | -1.73 | -0.99 | -1.04 | -1.05 | -1.11 | -0.723 | 0.0812
